The structures appear in SMILES notation. In all, about 96,000 compounds went through this assay and about 20,000 (21%) were called active. A selection follows. Values without a mark were called inactive.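 Rule for the calls: active = CYP2C19 inhibition above a set limit at 5 µM in the primary screen (cut at about 50% in these data); inactive = the rest.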 Residues, ends and D or L forms follow the SMILES beside them. *: point of attachment. Bz = O=C(c1ccccc1)*

Sequence of Cytochrome P450 2C19 (Homo sapiens) (P33261 whole entry, looked up): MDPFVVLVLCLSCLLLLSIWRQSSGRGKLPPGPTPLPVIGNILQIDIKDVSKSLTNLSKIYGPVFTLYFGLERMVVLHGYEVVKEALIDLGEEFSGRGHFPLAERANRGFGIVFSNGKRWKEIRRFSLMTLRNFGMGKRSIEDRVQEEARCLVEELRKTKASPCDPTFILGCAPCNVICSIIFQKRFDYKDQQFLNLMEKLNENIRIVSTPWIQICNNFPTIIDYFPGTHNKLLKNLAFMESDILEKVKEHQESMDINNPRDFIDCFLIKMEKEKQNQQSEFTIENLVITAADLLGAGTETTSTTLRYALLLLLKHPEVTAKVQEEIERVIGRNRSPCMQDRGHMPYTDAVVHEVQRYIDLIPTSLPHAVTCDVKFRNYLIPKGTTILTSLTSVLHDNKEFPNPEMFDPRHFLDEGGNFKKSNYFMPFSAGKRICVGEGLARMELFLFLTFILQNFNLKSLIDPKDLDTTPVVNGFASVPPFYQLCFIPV

This test addresses Cytochrome P450 2C19 (Homo sapiens) (UniProt P33261). Put plainly: blockers of cytochrome P450 2C19 activity – biochemical, luminescence, ADME assay, primary screen (AID 778).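 Note: plate controls were negative control wells for no effect and 2.5 mM tranylcypromine positive control for full effect.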 The note with it: CYP2C19 Supersomes, luciferin-H EGE luminescence, 30 min; at 5 µM; stronger effect = higher value.
As to `CCCc1cc(=O)[nH]c(SCC(=O)c2cc(C)n(CCC)c2C)n1`, the inhibition is 29.3%. Regarding `CCc1ccc(-c2cc(C(=O)NCc3ccco3)c3ccccc3n2)s1`, the inhibition was 11.6%. As for `COc1ccccc1N1CCN(C(=O)Cn2nnc(-c3cccs3)n2)CC1`, the inhibition was 46.2%. Next, `CC12COC3(C(=O)Nc4ccc(Cl)cn4)CC1CCC32C` (stereo not given): 16.5%; `CCc1c(C)sc(NC(=O)OC)c1C(=O)N1CCOCC1`: -0.7%; `Cc1cccc(N=C2NC(=O)CS2)c1C`: 7.4%.

Consider `C=CCn1c(SCC(=O)NCc2ccccc2)nnc1-c1cc(Br)ccc1O`, for which the inhibition was 91.6% (active). With `Cc1ccsc1-c1nc(CSCC(=O)NCCN2CCCC2)c(C)o1` the figure was 1.6%; with `N#Cc1c(/N=C/N2CCCC2)oc(-c2ccccc2)c1-c1ccccc1`, 45.7%; with `CCc1c(O)nc(SCC(=O)N2CCCCC2)n(-c2ccccc2C)c1=O`, 0.9%. Next, `Cc1cc2[nH]ncc2cc1NC(=S)NC(=O)c1ccccc1`: 99.2% (active). With `Cn1c(=O)[nH]c(=O)c2c1nc(Br)n2CCCCSc1nc2ccccc2o1` the figure was 38.5%. For `COC(=O)CCSc1cc([N+](=O)[O-])cc2c1c(C1OCCS1)nn2-c1ccccc1` (stereo not given), the inhibition was 8.6%. For `COc1ccc(N(CC(=O)N/N=C/c2cccs2)S(=O)(=O)c2ccc(OC)c(OC)c2)cc1`, the inhibition was 99.3% (active). With `Oc1ccccc1/C=N/n1c(-c2cccs2)n[nH]c1=S` the figure was -14.5%; with `N#C/C=C1\Sc2ccccc2C(=O)N1CC(=O)N1CCN(S(=O)(=O)c2ccccc2)CC1`, -22.8%. In the case of `CCOC(=O)N1CCN(C(=O)c2cn(C)c3ccc(S(=O)(=O)N4CCCC4)cc3c2=O)CC1`, the inhibition was -12.6%. As for `CCn1c(SCc2ccc(C)cc2)nnc1-c1nn(-c2ccccc2)ccc1=O`, the inhibition was -0.8%. With `COc1cc2ccccc2cc1C(=O)Nc1ccc(S(=O)(=O)Nc2cc(C)on2)cc1` the figure was -10.1%; with `CCc1c(C)sc(NC(=O)c2cccs2)c1C(N)=O`, 84.1% (active). Next, `Cc1noc(/C=C/N(C)C)c1S(=O)(=O)N1CCCC(C(=O)NCc2ccco2)C1` (stereo not given): 39.6%; `O=C(C1=C(O)C(=O)N(c2ncccn2)C1c1cccs1)c1ccco1` (stereo not given): 1.3%.

With `CCOC(=O)CSC1=C(C#N)C(c2ccco2)C(C(=O)OCc2ccccc2)=C(C)N1` (stereo not given), the inhibition was 72.5% (active).

In the case of `COc1ccc(N2C(=O)c3cccc4cccc(c34)C2=O)nn1`, the inhibition was -8.5%.

`Cc1cc(C)nc(N2CCN(c3ncnc4c3oc3ccccc34)CC2)n1`: the inhibition was -16.1%.

As to `Cc1onc(-c2c(Cl)cccc2Cl)c1C(=O)c1c[nH]c(C(=O)NC2CC2)c1`, the inhibition was 0.9%. For `O=C(NCc1cccnc1)c1cn(-c2ccccc2)nc1-c1cccs1`, the inhibition is 89.6% (active). Next, `CC(NC(=O)c1cc(-c2ccccc2)on1)c1ccccc1` (stereo not given): 13%.

`O=C(O)CCC(=O)Nc1ccc(N2CCOCC2)cc1`: the inhibition is -9%. With `Cc1ccc(S(=O)(=O)c2c(N)n(C)c3nc4ccccc4nc23)cc1` the figure was 47.7%; with `CCOC(=O)c1nnn(CC(=O)Nc2cccc(F)c2)c1C(=O)OCC`, 95.7% (active); with `Cc1cccc(N2CCN(Cc3c(C)n(C)n(-c4ccccc4)c3=O)CC2)c1C`, 15.2%. Consider `O=S(=O)(NCc1ccccc1Cl)c1cnc[nH]1`, for which the inhibition was 22.3%. Next, `Clc1ccc(CSc2nnc([C@@H]3CCCN3)o2)cc1`: 97.9% (active).

Take `CN(Cc1ccccc1)C(=O)CCNC(=O)Cn1cnc2ccccc2c1=O`: the inhibition is -11.7%.

As to `ONC(=Nc1ccc(Cl)cc1)c1ccccc1Cl`, the inhibition is 84.3% (active). With `CC(=O)Nc1nc(C)c(Cc2ccccc2)c(=O)[nH]1` the figure was 6.3%; with `O=C(CSc1nc2ccccc2[nH]1)c1cccs1`, 42.5%. Next, `Cc1ccc(-c2ccnc3nc(Sc4ncc(C(F)(F)F)cc4Cl)nn23)cc1`: 0%; `O=C1c2ccccc2C(=O)N1CCCc1nc(-c2ccccc2)no1`: 9.5%; `Cc1ccc(C(=O)N2CCN(C(=O)N3CCOCC3)CC2)cc1`: 7.4%.

In the case of `Cc1ccc(Cn2ccc(NC(=O)C3C4CCC(C4)C3C(=O)O)n2)cc1` (stereo not given), the inhibition is 15%.

With `Cc1ccc(NC(=S)NC(=O)c2ccc(-c3ccccc3)cc2)c(C)c1`, the inhibition is 8.6%.

As for `CCN(CC)S(=O)(=O)c1cc([N+](=O)[O-])ccc1NNC(=O)Nc1ccccc1`, the inhibition is -12.2%.

For the molecule `CC(NC(=O)c1ccco1)C(=O)Nc1nc(-c2ccccn2)cs1` (stereo not given), the inhibition was 6%.

Turning to `Cc1n[nH]c(C)c1S(=O)(=O)N1CCCC(C(=O)NCC2COc3ccccc3O2)C1` (stereo not given), the inhibition was 15.3%.

Turning to `CCCn1c(=O)c(-c2ccccc2)c(O)c2ccccc21`, the inhibition was -13.5%. Next, `CC1(C)C(=O)C2(CCCCC2)C(=O)OC1c1cccs1` (stereo not given): 15.1%. Next, `Cc1ccc(SCCC(=O)OCC(=O)Nc2ncc(Cl)cc2Cl)cc1`: 24%; `CCNC(=O)NC(=O)C(C)OC(=O)c1cc(S(=O)(=O)N2CCCCCC2)ccc1OC` (stereo not given): 66% (active). As to `CCOC(=O)/C(C#N)=C/c1ccc(OCC(=O)Nc2ccccc2)c(OC)c1`, the inhibition is 4.1%. For the molecule `CC1=C(C(=O)OCc2ccccc2)C(c2ccco2)n2ncnc2N1` (stereo not given), the inhibition was 90.2% (active). On to `O=C(NC(Cc1ccccc1)C(=O)N1CCCC1C(=O)O)c1ccccc1` (stereo not drawn) (Bz-Phe-Pro-OH; configuration not given here), for which the inhibition was -4.1%.

As to `NC(=O)C1(N2CCCCC2)CCN(C(=O)c2ccc(C#Cc3ccccc3)o2)CC1`, the inhibition is 71% (active). Regarding `COc1ccc(C2C(C#N)=C(/N=C/N3CCOCC3)OC3=C2C(=O)CC(C)(C)C3)cc1OC` (stereo not given), the inhibition was 21%. Take `C=C(C)CSc1nnc(-c2ccc(C)cc2)n1N`: the inhibition is 17%. For `CC1Cc2ccccc2N1C(=O)c1cc2sccc2n1Cc1ccccc1` (stereo not given), the inhibition was 25.4%. With `CCOC(=O)c1cnn(Cc2ccccc2Cl)c1N` the figure was 30.5%.

For `O=C(CSc1nc(-c2ccco2)cc(C(F)(F)F)n1)N1CCc2ccccc2C1`, the inhibition was 42.7%.

For `COc1ccc2c(c1)cc1n2CCN=C1NN`, the inhibition is 92.9% (active).

Consider `N#CCSc1nc2ccccc2c(=O)n1-c1ccccc1`, for which the inhibition was 13.3%. Next, `CCn1c(SCC(=O)Nc2nc(C)cs2)nnc1C(C)NC(=O)c1ccccc1` (stereo not given): 8.1%.

For the molecule `COc1ccccc1C1/C(=C(/O)c2ccc(OC(C)C)cc2)C(=O)C(=O)N1c1cc(C)on1` (stereo not given), the inhibition is -7.6%.

Take `COc1cc(C2C(C(=O)c3ccc(C)o3)=C(O)C(=O)N2CCc2ccccc2)ccc1O` (stereo not given): the inhibition was -1.7%. With `O=S(=O)(NCCNS(=O)(=O)c1ccccc1)c1ccccc1` the figure was 89% (active).

What is called inhibition is the change of the read-out against control, counted positive when it falls.

These data come from PubChem BioAssay AID778 (Sanford-Burnham Center for Chemical Genomics, 2007).
